Measured values taken from PubChem BioAssay AID1159580 (chemical genetic matrix, 2015).
The campaign covered roughly 5,500 compounds. About 2,000 (36%) were called active. Not shown: some 18% with an inconclusive outcome. Rule as the data show it: active = normalized growth mostly below about 0.91 (no sharp cut-off); inconclusive = no clear call, values can overlap the other calls; inactive = mostly above about 0.92. Some of the results follow.

Assay: chemical genetic growth profiling, strain panel (AID 1159580);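 also: tested at 20 µM; growth read once vehicle control cultures reached saturation at 30 °C; 1 = growth at the plate median or of vehicle wells; lower values mean less growth of the strain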
Conditions: growth OD
[1] = S. cerevisiae deletion strains, locus YGR078C, strain PAC10, active compounds read low
[2] = S. cerevisiae deletion strains, locus YGR229C, strain SMI1, active compounds read low
[3] = S. cerevisiae deletion strains, locus YNL128W, strain TEP1, active compounds read low
[4] = S. cerevisiae deletion strains, locus YNL322C, strain KRE1, active compounds read low
[5] = S. cerevisiae deletion strains, locus YPL055C, strain LGE1, active compounds read low

Measured: normalized growth

COc1cc(NS(C)(=O)=O)ccc1Nc1c2ccccc2nc2ccccc12
inactive: S. cerevisiae deletion strains, locus YAL040C, strain CLN3, active compounds read low 0.985 | S. cerevisiae deletion strains, locus YCL061C, strain MRC1 (second series), active compounds read low 0.981 | S. cerevisiae deletion strains, locus YDR363W, strain ESC2, active compounds read low 0.916 | S. cerevisiae deletion strains, locus YER002W, strain NOP16, active compounds read low 0.989 | [1] 0.985 | [2] 0.955 | [3] 1.02 | S. cerevisiae deletion strains, locus YNL175C, strain NOP13, active compounds read low 1 | S. cerevisiae deletion strains, locus YNL197C, strain WHI3, active compounds read low 0.967 | S. cerevisiae deletion strains, locus YNL224C, strain SQS1, active compounds read low 0.98 | [4] 0.965 | S. cerevisiae deletion strains, locus YOR083W, strain WHI5 (second series), active compounds read low 0.975 | [5] 0.902

COc1ccc(-c2cc(=O)c3c(OC)cc(OC)cc3o2)cc1
inactive: S. cerevisiae deletion strains, locus YAL013W, strain DEP1, active compounds read low 0.981 | S. cerevisiae deletion strains, locus YBR021W, strain FUR4, active compounds read low 0.903 | S. cerevisiae deletion strains, locus YBR229C, strain ROT2, active compounds read low 1 | S. cerevisiae deletion strains, locus YCL029C, strain bik1, active compounds read low 1.01 | S. cerevisiae deletion strains, locus YDL035C, strain GPR1, active compounds read low 0.981 | S. cerevisiae deletion strains, locus YDL074C, strain BRE1, active compounds read low 0.905 | S. cerevisiae deletion strains, locus YDL101C, strain DUN1, active compounds read low 0.988 | S. cerevisiae deletion strains, locus YDL134C, strain PPH21, active compounds read low 0.984 | S. cerevisiae deletion strains, locus YDL185W, strain tfp1, active compounds read low 0.996 | S. cerevisiae deletion strains, locus YDL192W, strain arf1, active compounds read low 0.986 | S. cerevisiae deletion strains, locus YDR101C, strain arx1, active compounds read low 0.977 | S. cerevisiae deletion strains, locus YDR150W, strain NUM1, active compounds read low 1 | S. cerevisiae deletion strains, locus YDR162C, strain NBP2, active compounds read low 0.944 | S. cerevisiae deletion strains, locus YDR318W, strain mcm21, active compounds read low 0.973 | S. cerevisiae deletion strains, locus YDR388W, active compounds read low 0.99 | S. cerevisiae deletion strains, locus YDR502C, strain sam2, active compounds read low 0.963 | S. cerevisiae deletion strains, locus YEL061C, strain CIN8, active compounds read low 0.997 | S. cerevisiae deletion strains, locus YER110C, active compounds read low 1.02 | S. cerevisiae deletion strains, locus YER155C, strain BEM2, active compounds read low 0.993 | S. cerevisiae deletion strains, locus YER167W, strain BCK2, active compounds read low 0.989 | S. cerevisiae deletion strains, locus YGL078C, strain dbp3, active compounds read low 1 | S. cerevisiae deletion strains, locus YGL086W, strain mad1, active compounds read low 1 | S. cerevisiae deletion strains, locus YGL248W, strain PDE1, active compounds read low 0.988 | [1] 0.948 | S. cerevisiae deletion strains, locus YGR135W, strain pre9, active compounds read low 0.926 | [2] 0.873 | S. cerevisiae deletion strains, locus YGR252W, strain gcn5, active compounds read low 0.834 | S. cerevisiae deletion strains, locus YHR030C, strain SLT2, active compounds read low 0.997 | S. cerevisiae deletion strains, locus YHR079C, strain IRE1 (second series), active compounds read low 0.979 | S. cerevisiae deletion strains, locus YHR094C, strain hxt1, active compounds read low 1.01 | S. cerevisiae deletion strains, locus YHR129C, strain ARP1, active compounds read low 0.99 | S. cerevisiae deletion strains, locus YHR200W, strain rpn10, active compounds read low 0.992 | S. cerevisiae deletion strains, locus YIL066C, strain RNR3, active compounds read low 0.965 | S. cerevisiae deletion strains, locus YIL073C, strain SPO22, active compounds read low 0.983 | S. cerevisiae deletion strains, locus YIL125W, strain kgd1, active compounds read low 1.01 | S. cerevisiae deletion strains, locus YIR030C, strain dcg1, active compounds read low 0.993 | S. cerevisiae deletion strains, locus YJL095W, strain BCK1, active compounds read low 0.888 | S. cerevisiae deletion strains, locus YJL134W, strain LCB3, active compounds read low 0.994 | S. cerevisiae deletion strains, locus YJL168C, strain set2, active compounds read low 0.998 | S. cerevisiae deletion strains, locus YJL187C, strain SWE1 (second series), active compounds read low 0.957 | S. cerevisiae deletion strains, locus YJR043C, strain POL32, active compounds read low 0.983 | S. cerevisiae deletion strains, locus YJR075W, strain HOC1, active compounds read low 0.968 | S. cerevisiae deletion strains, locus YKL009W, strain mrt4, active compounds read low 0.987 | S. cerevisiae deletion strains, locus YKL068W, active compounds read low 1.01 | S. cerevisiae deletion strains, locus YKL085W, strain MDH1 (second series), active compounds read low 1.01 | S. cerevisiae deletion strains, locus YKL085W, strain MDH1, active compounds read low 1.01 | S. cerevisiae deletion strains, locus YKL190W, strain CNB1, active compounds read low 0.996 | S. cerevisiae deletion strains, locus YKR001C, strain vps1, active compounds read low 0.996 | S. cerevisiae deletion strains, locus YLR039C, strain RIC1, active compounds read low 1.03 | S. cerevisiae deletion strains, locus YLR058C, strain SHM2, active compounds read low 0.988 | S. cerevisiae deletion strains, locus YLR102C, strain apc9, active compounds read low 0.998 | S. cerevisiae deletion strains, locus YLR262C, strain YPT6, active compounds read low 1.02 | S. cerevisiae deletion strains, locus YLR268W, strain sec22, active compounds read low 0.95 | S. cerevisiae deletion strains, locus YLR330W, strain CHS5, active compounds read low 0.999 | S. cerevisiae deletion strains, locus YLR342W, strain FKS1 (second series), active compounds read low 0.951 | S. cerevisiae deletion strains, locus YLR371W, strain rom2, active compounds read low 1.01 | S. cerevisiae deletion strains, locus YLR418C, strain cdc73, active compounds read low 0.869 | S. cerevisiae deletion strains, locus YML016C, strain PPZ1, active compounds read low 1 | S. cerevisiae deletion strains, locus YML032C, strain rad52, active compounds read low 0.969 | S. cerevisiae deletion strains, locus YML124C, strain tub3, active compounds read low 1 | S. cerevisiae deletion strains, locus YMR078C, strain ctf18, active compounds read low 0.988 | S. cerevisiae deletion strains, locus YMR223W, strain ubp8, active compounds read low 0.972 | S. cerevisiae deletion strains, locus YMR263W, strain SAP30, active compounds read low 0.95 | S. cerevisiae deletion strains, locus YMR307W, strain GAS1, active compounds read low 0.839 | S. cerevisiae deletion strains, locus YNL067W, strain RPL9B, active compounds read low 0.962 | [3] 0.981 | S. cerevisiae deletion strains, locus YNL153C, strain GIM3, active compounds read low 0.955 | S. cerevisiae deletion strains, locus YNL233W, strain BNI4, active compounds read low 0.923 | S. cerevisiae deletion strains, locus YNL250W, strain rad50, active compounds read low 1.01 | S. cerevisiae deletion strains, locus YNL271C, strain bni1, active compounds read low 1.02 | S. cerevisiae deletion strains, locus YNL298W, strain CLA4, active compounds read low 1 | S. cerevisiae deletion strains, locus YNL307C, strain MCK1, active compounds read low 0.93 | [4] 1.01 | S. cerevisiae deletion strains, locus YNR052C, strain pop2, active compounds read low 0.995 | S. cerevisiae deletion strains, locus YOL006C, strain TOP1, active compounds read low 0.858 | S. cerevisiae deletion strains, locus YOL012C, strain htz1 1.8 | S. cerevisiae deletion strains, locus YOL147C, strain pex11, active compounds read low 0.989 | S. cerevisiae deletion strains, locus YOR061W, strain CKA2, active compounds read low 0.999 | S. cerevisiae deletion strains, locus YOR069W, strain VPS5, active compounds read low 1 | S. cerevisiae deletion strains, locus YOR136W, strain idh2, active compounds read low 0.996 | S. cerevisiae deletion strains, locus YOR144C, strain elg1, active compounds read low 1 | S. cerevisiae deletion strains, locus YOR184W, strain ser1, active compounds read low 0.967 | S. cerevisiae deletion strains, locus YOR316C, strain cot1, active compounds read low 1 | [5] 0.92 | S. cerevisiae deletion strains, locus YPL241C, strain CIN2, active compounds read low 0.996 | S. cerevisiae deletion strains, locus YPR119W, strain clb2, active compounds read low 1 | S. cerevisiae deletion strains, locus YPR141C, strain kar3, active compounds read low 1.01 | S. cerevisiae deletion strains, locus YPR163C, strain tif3, active compounds read low 0.971 | S. cerevisiae deletion strains, locus YPR167C, strain met16, active compounds read low 1 | S. cerevisiae deletion strains, strain wtn01, active compounds read low 0.963 | S. cerevisiae strains, strain wild type, active compounds read low 0.992
